{"source": "ChEMBL document CHEMBL1157539", "about": "“Thousands of chemical starting points for antimalarial lead identification” (Nature, 2010)", "note": "Over roughly 13,000 compounds, “IFI” has its median near 4; the highest 2% begin near 17. The sample as a whole holds a higher share of the highest values than the screen did."}
{"experiment": "GSK_TCMDC: Inhibition Frequency Index (IFI). The number of non-kinase HTS assays where a compound showed > 50 % inhibition, expressed as a percentage of the number of such assays in which the compound was tested", "assay_type": "functional", "units": {"IFI": "%"}}
{"molecule": "CCCC(C(=O)OCCNC)(c1ccccc1)c1ccccc1", "IFI": 3.6}
{"molecule": "Clc1cccc(Nc2ccc3c(N4CCCCC4)ncnc3n2)c1", "IFI": 8.33}
{"molecule": "N=C1C=C(N)C(=O)c2ccccc21", "IFI": 20.8}
{"molecule": "C[C@H](Cc1ccc(S(=O)(=O)c2ccc(C[C@@H](C)NC[C@H](O)c3cccc(Cl)c3)cc2)cc1)NC[C@H](O)c1cccc(Cl)c1", "IFI": 22.7}
{"molecule": "Cc1cc(N[C@@H](Cc2ccccc2)C(=O)NCCOc2ccccc2)nc(NCC2CCCCC2)n1", "IFI": 16.7}
{"molecule": "C[C@H](Cc1ccc(C[C@@H](C)NC[C@H](O)c2cccc(Cl)c2)cc1)NC[C@H](O)COc1ccccc1", "IFI": 7.91}
{"molecule": "CS(=O)(=O)NCCCNCc1ccc(-c2ccc(-c3nc4cc(C(F)(F)F)ccc4[nH]3)s2)cc1", "IFI": 4.95}
{"molecule": "Cc1cccc(NC(=O)NCc2ccccc2)n1", "IFI": 0.78}
{"molecule": "Cc1cc(OCCCn2ccnc2)ccc1-c1csc(/N=C(\\N)NCc2ccccc2)n1", "IFI": 5}
{"molecule": "Cc1cc(N[C@@H](Cc2ccccc2)C(=O)NCc2cccs2)nc(NCC2CCCCC2)n1", "IFI": 16.3}
{"molecule": "O=C(NCCc1ccccc1)[C@H](Cc1ccccc1)Nc1ccnc(NCC2CCCCC2)n1", "IFI": 20.4}
{"molecule": "C[C@H](Cc1ccc(C[C@@H](C)NCC(O)c2cc(Cl)c(N)c(Cl)c2)cc1)NCC(O)c1cc(Cl)c(N)c(Cl)c1", "note": "(stereo partly specified)", "IFI": 9.35}
{"molecule": "CC(C)N1CCC(N(Cc2ccc(-c3ccc(C(F)(F)F)cc3)cc2)C(=O)Cn2c(CCc3cccc(F)c3F)nc(=O)c3cccnc32)CC1", "IFI": 16.1}
{"molecule": "Cc1nn(CC(C)C)c2sc(C(=O)Nc3nc(-c4ccccn4)cs3)cc12", "IFI": 10}
{"molecule": "N#Cc1cccc(NC(=O)Nc2ccc(-c3cccc(-c4nc5cc(F)ccc5[nH]4)c3)cc2)c1", "IFI": 4.04}
{"molecule": "NC(=O)c1ccc(C(=O)Nc2cccc(-c3ccc(-c4nc5cc(C(F)(F)F)ccc5[nH]4)cc3)c2)cc1", "IFI": 2.59}
{"molecule": "C=CCNC(CCCCC)c1ccc(OCCOc2ccc(C(CCCCC)NCC=C)cc2)cc1", "note": "(stereo unspecified)", "IFI": 18.3}
{"molecule": "Oc1ccc(CCNc2nc(NCCCOc3ccccc3-c3ccc(F)cc3)nc(N3CCNCC3)n2)cc1", "IFI": 13.8}
{"molecule": "C=CC(C)C1OC(=O)c2cc(OC)cc(OC)c21", "note": "(stereo unspecified)", "IFI": 27}
{"molecule": "Cc1[nH]cnc1CSCCN/C(=N\\C#N)NCCCCCCCCN/C(=N/C#N)NCCSCc1nc[nH]c1C", "IFI": 1.49}
{"molecule": "CC1(C)CCC(C)(C)c2c1ccc(C1CCN(CCCCNC(=O)c3ccc(-c4ccc(Cl)cc4)cc3)CC1)c2O", "IFI": 13.7}
{"molecule": "CCC(C)c1ccc(Nc2nc(C)cc(N(CC)CCCN3CCCCC3)n2)cc1", "note": "(stereo unspecified)", "IFI": 19.5}
{"molecule": "NOCCCCOc1ccc(Cl)cc1", "IFI": 0}
{"molecule": "COc1ccc2nccc([C@@H](O)CN3CCC(NCCOc4ccc(F)cc4F)CC3)c2c1", "IFI": 1.59}
{"molecule": "Cc1ccc(Nc2nccc(NCC(O)c3ccc(C(F)(F)F)cc3)n2)cc1", "note": "(stereo unspecified)", "IFI": 9.18}
{"molecule": "O=C(/C=C/c1ccc(Cl)c(Cl)c1)NC1CCC(CN2CCC(c3nc4cccnc4[nH]3)CC2)CC1", "note": "(stereo unspecified)", "IFI": 4.96}
{"molecule": "COc1ccc(Nc2nccc(NCC(O)c3cccc(C(F)(F)F)c3)n2)cc1", "note": "(stereo unspecified)", "IFI": 15.3}
{"molecule": "CN/C(=N\\O)NCCN(C)C", "IFI": 1.43}
{"molecule": "O=C(NCCOc1ccccc1)[C@H](Cc1ccccc1)Nc1ccnc(NCC2CCCCC2)n1", "IFI": 20}
{"molecule": "O=C(/C=C/c1ccc(Cl)c(Cl)c1)NCCCCCN1CCCN(C(=O)Nc2cccc(C(F)(F)F)c2)CC1", "IFI": 8.61}
{"molecule": "COc1ccc2c(NN=Cc3ccccc3F)ccnc2c1", "IFI": 3.52}
{"molecule": "Cc1cccn2c(=O)c3cc(C(=O)NCCc4ccccc4)c(=N)n(CCCOC(C)C)c3nc12", "IFI": 4.3}
{"molecule": "CC(Sc1nnc(-c2cccs2)[nH]1)C(=O)c1c[nH]c2ccccc12", "note": "(stereo unspecified)", "IFI": 1.92}
{"molecule": "CNCCCNCc1ccc(-c2ccc(F)c(Cl)c2)o1", "IFI": 2.78}
{"molecule": "O=[N+]([O-])c1ccc(N/C(=N\\c2ccccc2Br)NC2CCCc3ccccc32)c(O)c1", "note": "(stereo unspecified)", "IFI": 4.17}
{"molecule": "Cc1nc(C)c(-c2ccc(S(=O)(=O)c3ccc(Cl)cc3)cc2)c(O)c1Cl", "IFI": 0.78}
{"molecule": "COc1ccc(NC(=O)CCNc2cc(C)nc(NCCc3ccc(F)cc3)n2)cc1", "IFI": 4.88}
{"molecule": "Cc1cc(N[C@@H](Cc2ccccc2)C(=O)NCCOc2ccccc2)nc(NCCc2ccccc2)n1", "IFI": 16.3}
{"molecule": "CC(Cc1ccc(NC(=O)COc2ccc(CC(C)NCCc3cccc(Cl)c3)cc2)cc1)NCCc1cccc(Cl)c1", "note": "(stereo unspecified)", "IFI": 32.4}
{"molecule": "CC(Cc1ccc(COc2ccc(CC(CO)NCCc3cccc(Cl)c3)cc2)cc1)NCCc1cccc(Cl)c1", "note": "(stereo unspecified)", "IFI": 16.6}
{"molecule": "Cc1[nH]c(C)c(-c2ccc(OCc3cccc(C(F)(F)F)c3)nc2)c(=O)c1Br", "IFI": 13.8}
{"molecule": "COc1ccc(CCNCCCCCCNCCc2cccc([N+](=O)[O-])c2)cc1OC", "IFI": 0}
{"molecule": "O=C1Nc2cccc3c2C1(CCCCN1CCC(c2c(-c4ccc(F)cc4)[nH]c4ccccc24)CC1)CCC3", "note": "(stereo unspecified)", "IFI": 7.91}
{"molecule": "CC(C)CNCc1ccc(OCc2cccc(COc3ccc(CNCC(C)C)cc3I)c2)c(I)c1", "IFI": 8.89}
{"molecule": "CN(c1ccccc1)c1ccnc(NC(=N)Nc2ccc(Cl)cc2)n1", "IFI": 18.4}
{"molecule": "CC1(C)NC(N)=NC(=N)N1OCc1cccs1", "IFI": 1.43}
{"molecule": "COc1cc([N+](=O)[O-])ccc1NC(=O)c1cc(Cl)ccc1O", "IFI": 35.6}
{"molecule": "Cc1ccc(Nc2nccc(NCC(O)c3cccc(C(F)(F)F)c3)n2)cc1", "note": "(stereo unspecified)", "IFI": 17.9}
{"molecule": "Cc1cc(N[C@@H](Cc2ccccc2)C(=O)NCc2cccc(F)c2)nc(NCCc2ccc(F)cc2)n1", "IFI": 9.09}
{"molecule": "CCCCNCc1cc(Cl)c2ccccc2c1O", "IFI": 6.77}
{"molecule": "Oc1ccc(CCNc2nc(NCc3ccccc3-c3ccc(C(F)(F)F)cc3)nc(N3CCCNCC3)n2)cc1", "IFI": 14.9}
{"molecule": "CCOc1cc(OCC)c2ccccc2c1CNCCCCCCNCc1c(OCC)cc(OCC)c2ccccc12", "IFI": 16}
{"molecule": "Cc1ccc(CNC(=O)[C@H](Cc2ccccc2)Nc2cc(C)nc(NCC3CCCCC3)n2)cc1", "IFI": 24.3}
{"molecule": "N=C(NCCc1c[nH]c2ccccc12)NCc1ccccc1Cl", "IFI": 4.32}
{"molecule": "CCOc1ccc(CNCCCCCCNCc2ccc(OCC)c3ccccc23)c2ccccc12", "IFI": 15.4}
{"molecule": "COC(=O)C(=C(C)C)N1C(=O)[C@@H](NC(=O)OCc2ccccc2)[C@H]1SS[C@@H]1[C@H](NC(=O)OCc2ccccc2)C(=O)N1C(C(=O)OC)=C(C)C", "IFI": 4.41}
{"molecule": "Cc1cc2nc(N/C(N)=N/C(=O)NC3CCCCC3)nc(C)c2cc1C", "IFI": 9.38}
{"molecule": "CC(C)CCN1CCC(Oc2ccc(NC(=O)c3cccs3)cc2Cl)CC1", "IFI": 8.06}
{"molecule": "COc1ccc(-c2ccccc2CNc2nc(NCCc3ccc(O)cc3)nc(N3CCNCC3)n2)cc1", "IFI": 13.4}
{"molecule": "Oc1ccc(CCNc2nc(NCCCOc3cccc(-c4ccccc4)c3)nc(N3CCNCC3)n2)cc1", "IFI": 18.8}
{"molecule": "C#CCNCc1ccc(-c2ccc(-c3nc4cc(C(F)(F)F)ccc4[nH]3)s2)cc1", "IFI": 8.82}
{"molecule": "Cc1cccc2nc(-c3ccc(-c4cccc(CNCCN5CCNCC5)c4)cc3)[nH]c12", "IFI": 6.93}
{"molecule": "CCN(CCCN1CCCCC1)c1cc(C)nc(Nc2ccc(C)cc2)n1", "IFI": 2.56}
{"molecule": "COc1cc(CNCCCCCCNCc2cc(OC)c(OC)c3ccccc23)c2ccccc2c1OC", "IFI": 7.41}
{"molecule": "O=C(Nc1ccc(Cl)cc1C(=O)Nc1cccc(F)c1)c1ccc([N+](=O)[O-])cc1", "IFI": 1.43}
{"molecule": "CCNc1cc(C(=O)N[C@@H](Cc2ccccc2)[C@H](O)CNC(C)Cc2cccc(Cl)c2)cc(N2CCCCS2(=O)=O)c1", "note": "(stereo partly specified)", "IFI": 4.9}
